Results: PubChem BioAssay AID1240 (Sanford-Burnham Center for Chemical Genomics, 2008)
Out of some 50,000 compounds screened, about 800 (1.6%) showed an effect of 50% or more. For the sample, strong results were picked, then their nearest neighbours and some compounds at random.

The compounds below were run against Bcl-2-like protein 10 (Homo sapiens) (UniProt Q9HD36) (assay: Phenotype converters, Bcl-B/TR3 peptide binding displacement, primary biochemical FP (AID 1240;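 also: 0% = Bcl-B with tracer peptide and DMSO and 100% = tracer peptide lacking Bcl-B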)). Settings: GST-Bcl-B / FITC-TR3 peptide fluorescence polarization; stronger effect = higher value; compound at 3.75 mg/L.
Chain of Bcl-2-like protein 10 (Homo sapiens) (Q9HD36 whole entry, looked up): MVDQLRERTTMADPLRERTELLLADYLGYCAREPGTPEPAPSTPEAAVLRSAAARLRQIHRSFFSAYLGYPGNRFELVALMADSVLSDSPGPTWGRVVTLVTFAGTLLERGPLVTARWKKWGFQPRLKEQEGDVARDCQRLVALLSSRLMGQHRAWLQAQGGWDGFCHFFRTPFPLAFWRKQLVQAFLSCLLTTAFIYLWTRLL

Compared with `C=CCn1c(Cc2ccccc2)n[nH]c1=S`, `O=Cc1ccc(/C=C2/SC(=S)N(Cc3ccccc3)C2=O)cc1` is higher in displacement: -5.1% for the first, 10.5% for the second.

First: CCc1ccc(NC(=O)C2CC(=O)N=C(N)S2)cc1 (stereo not drawn)
Second: Cc1cc(C)nc(NS(=O)(=O)c2ccc(N/C=C\C(=O)c3cccs3)cc2)n1
The displacement of the first is lower: -2.4% for the first, 78.5% for the second.

First: Oc1c(C=Nc2cccc3nsnc23)sc2ccccc12
Second: O=C(Cn1cc(/C=C2\SC(=O)NC2=O)c2ccccc21)Nc1ccccc1
The displacement of the first is lower: -12.3% for the first, -4.9% for the second.

Compared with `Cc1cc(NS(=O)(=O)c2ccc(N/C=C/C(=O)c3cccs3)cc2)nc(C)n1`, `Cc1cc(C)nc(NS(=O)(=O)c2ccc(N/C=C\C(=O)c3ccc4ccccc4c3)cc2)n1` is higher in displacement: 2.1% for the first, 14.7% for the second.

First: CCOC(=O)C1=C(O)/C(=C/c2cc(OC)c(OC)c(OC)c2)SC1=Nc1ccc(C)cc1
Second: COc1cccc(/C=C2\SC(=S)N(Cc3ccccc3)C2=O)c1OC
The displacement of the first is lower: -5.5% for the first, 8.6% for the second.

First: O=[N+]([O-])c1ccc(C[n+]2cc(-c3ccc(Cl)c(Cl)c3)n3c2CCC3)cc1
Second: O=C1CS/C(=N/N=C/c2ccc(-c3ccc([N+](=O)[O-])cc3)o2)N1
The displacement of the first is lower: 9.6% for the first, 41.1% for the second.

First: O=C1CS/C(=N/N=C/c2ccc(-c3ccc(Cl)cc3)o2)N1
Second: Cc1c(Cl)cccc1-c1ccc(/C=N/N=C2\NC(=O)CS2)o1
The displacement of the first is lower: -6.7% for the first, 133% for the second.

First: Cc1cc(/C=C2\C(=O)NC(=O)N(c3cccc(F)c3)C2=O)c(C)n1C
Second: COC(=O)Cn1cc(/C=C2\C(=O)NC(=O)N(c3cccc(F)c3)C2=O)c2ccccc21
The displacement of the first is lower: 18.4% for the first, 35.8% for the second.

Compared with `O=C(Cn1cc(/C=C2/C(=O)NC(=O)N(c3cccc(Cl)c3)C2=O)c2ccccc21)Nc1ccccc1`, `O=C(Cn1cc(/C=C2/C(=O)NC(=O)N(c3cccc(F)c3)C2=O)c2ccccc21)Nc1ccccc1` is higher in displacement: 94.7% for the first, 116% for the second.

Going from `CC(Oc1ccc(/C=C2/SC(=S)N(Cc3ccccc3)C2=O)cc1)c1ccccc1` (stereo not drawn) to `CC(C)c1ccc(/C=C2\SC(=S)N(Cc3ccccc3)C2=O)cc1`, the displacement falls from 123% to 2.6%.

Going from `CN1C(=O)/C(=C\c2cn(Cc3ccccc3)c3ccccc23)SC1=S` to `CCN1C(=O)/C(=C\c2cn(Cc3ccccc3)c3ccccc23)SC1=S`, the displacement falls from 8.3% to 3.3%.

Going from `COc1ccccc1OCCn1cc(/C=C2/SC(=S)N(Cc3ccccc3)C2=O)c2ccccc21` to `CCN1C(=O)/C(=C\c2cn(CCOc3ccccc3C)c3ccccc23)SC1=S`, the displacement rises from 112% to 127%.

Compared with `COc1ccccc1/C=C1/SC(=S)N(Cc2ccccc2)C1=O`, `COc1ccc(/C=C2/SC(=S)N(Cc3ccccc3)C2=O)c2ccccc12` is higher in displacement: 16.7% for the first, 60.2% for the second.

`C=CCc1ccccc1OCCn1cc(/C=C2/SC(=S)N(CC)C2=O)c2ccccc21` and `Cc1ccccc1OCCn1cc(/C=C2/SC(=S)N(C)C2=O)c2ccccc21` are the same in displacement: 11.6% for the first, 11.6% for the second.
